Only some compounds are listed: those with a hit (about 3.4% of all), similar ones and a draw of the others.
GPR151 ag: human GPR151 activation. activation, % at 11.2 µM. PathHunter beta-arrestin GPR151 cells, luminescence. AID 1508602. hit rate 1% among 650,000; in the data active = activation above about 4.9%
TEAD-YAP block: TEAD-YAP interaction inhibition; HEK-TIYL cells, TEAD-Gal4/YAP UAS-luciferase luminescence; inhibition, % at 9.12 µM; hit rate 1.4% among 640,000; in the data active = inhibition above about 32%
FBW7 activator: activators of human E3 ligase FBW7 | normalized activity (activation), % at 26.1 µM | AlphaScreen FBW7–phospho-cyclin E peptide binding, activator screen | hit rate 0.13% among 650,000 | Q969H0; in the data active = normalized activity above about 1.9%;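 note: purified mutant Fbw7 with reduced substrate affinity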
Target sequence (Q969H0 whole entry, looked up): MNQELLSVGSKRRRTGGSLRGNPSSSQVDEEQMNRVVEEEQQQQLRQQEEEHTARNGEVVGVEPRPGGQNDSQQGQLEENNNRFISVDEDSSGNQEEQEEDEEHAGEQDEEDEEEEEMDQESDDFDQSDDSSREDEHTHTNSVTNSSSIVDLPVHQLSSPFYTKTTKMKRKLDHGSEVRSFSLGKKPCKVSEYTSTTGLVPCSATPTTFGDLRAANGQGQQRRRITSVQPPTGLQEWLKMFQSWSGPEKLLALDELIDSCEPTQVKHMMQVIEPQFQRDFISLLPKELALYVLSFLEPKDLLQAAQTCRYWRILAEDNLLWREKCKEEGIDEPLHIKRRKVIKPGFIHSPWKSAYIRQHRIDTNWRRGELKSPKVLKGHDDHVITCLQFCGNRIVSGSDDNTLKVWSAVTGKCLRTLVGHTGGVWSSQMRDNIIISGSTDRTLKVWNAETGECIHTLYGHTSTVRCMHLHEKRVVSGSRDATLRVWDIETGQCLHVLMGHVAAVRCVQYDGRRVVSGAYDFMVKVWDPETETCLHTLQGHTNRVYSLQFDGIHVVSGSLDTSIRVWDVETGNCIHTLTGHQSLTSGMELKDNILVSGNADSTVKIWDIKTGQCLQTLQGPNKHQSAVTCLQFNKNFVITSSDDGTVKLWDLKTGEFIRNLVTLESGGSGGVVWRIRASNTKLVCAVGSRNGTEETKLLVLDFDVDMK
MITF inh: blocks human microphthalmia-associated transcription factor; O75030; AlphaScreen MITF homodimerization, bead proximity signal; inhibition, % at 2.6 µM; hit rate 0.91% among 650,000; in the data active = inhibition above about 50%
Hits are given with their value; 0 = inactive.

SMILES | GPR151 ag | TEAD-YAP block | FBW7 activator | MITF inh
Oc1ccc(CCNc2nc(Nc3ccncc3)nc3nc[nH]c23)cc1 | 0 | 0 | 0 | 0
CCC1=NN2C(=N)/C(=C\c3ccc(SCc4ccco4)o3)C(=O)N=C2S1 | 0 | 0 | 0 | 85.7
CC(C(=O)N1CCC2(CCC(CNC(=O)c3ccccc3F)O2)CC1)c1ccccc1 (configuration not stated) | 0 | 0 | 0 | 0
COc1ccc(-c2nsc3c(N4CCOCC4)ncnc23)cc1 | 0 | 82 | 0 | 0
c1ccc2ncc(-c3ccc4c(c3)COC3(CCNCC3)O4)cc2c1 | 0 | 63.9 | 0 | 0
Cc1nnc2c3c4c(sc3ncn12)CCC4 | 0 | 0 | 0 | 0
Cc1ccc(NS(=O)(=O)c2cc(C(=O)O)cc(C)c2C)cc1 | 0 | 0 | 0 | 0
CN(C)c1ccc(-c2nc3ccccc3[nH]2)cc1 | 0 | 96 | 0 | 0
Cc1ccc(N2CCN(c3ncnc4c3c(-c3ccccc3)cn4-c3ccc(Br)cc3)CC2C)cc1 (configuration not stated) | 0 | 0 | 3.7 | 0
Cc1cc2ncn(CCC(=O)NCc3ccccc3)c2cc1C | 0 | 0 | 0 | 0
COCCn1c(C2COc3ccccc3O2)nc2ccc(-c3ccncc3)cc21 (configuration not stated) | 0 | 0 | 0 | 0
CC(C)n1cnc2c(Nc3ccccc3)nc(-c3ccc(C(=O)NC4CC4)cc3)nc21 | 0 | 32 | 0 | 0
Cc1c(C(=O)Nc2ccc(Oc3ccc(Cl)cc3)cc2)sc2ncn(C)c(=O)c12 | 0 | 0 | 0 | 0
O=C1ON=C(c2ccccc2)/C1=C\c1ccccc1O | 0 | 0 | 0 | 68
Cc1ccc(-n2c(SCC(=O)NCc3ccccc3Cl)nc3c(sc(=S)n3-c3cc(C)ccc3F)c2=O)cc1 | 0 | 0 | 0 | 0
C/C(CC(=O)Nc1cccc(C)n1)=N\NC(=O)c1ccc(O)cc1O | 0 | 0 | 0 | 0
COCCn1c(SCC#N)nnc1-c1ccc(O)cc1 | 0 | 0 | 0 | 0
O=[N+]([O-])c1ccc(/C=C/c2nc3ccccc3[nH]2)cc1 | 0 | 74 | 0 | 0
c1ncn(CC2COC3(CCCCC3)O2)n1 (configuration not stated) | 0 | 0 | 0 | 0
CN(C)CCN(C)Cc1ccc(O)c([N+](=O)[O-])c1 | 0 | 0 | 0 | 0
CCOc1ccccc1N1CCN(C(=O)c2cc(OC)c(OC)c(OC)c2)CC1 | 0 | 64.0 | 0 | 0
COc1ccc(-c2cc(C(=O)Nc3cccc(O)c3)no2)cc1 | 0 | 90 | 0 | 0
O=C(NC1CCCCC1)c1ccccc1C(F)(F)F | 0 | 0 | 0 | 0
CCN1CCN(CCOc2cccc3ccccc23)CC1 | 0 | 0 | 0 | 0
CC(c1ccon1)N(C)C(=O)c1cc(COc2cccc3cnccc23)on1 (configuration not stated) | 0 | 34 | 0 | 0
SMILES | GPR151 ag | TEAD-YAP block | FBW7 activator | MITF inh
Oc1ccc(/C=N/NC(=S)NCCN2CCOCC2)c(O)c1 | 0 | 0 | 0 | 94
COc1ccc(NC(=O)COc2c(C)ccc(C)c2C)cc1 | 0 | 46 | 0 | 0
COCCNc1c(-c2ccc(OC)c(O)c2)nc2cnccn12 | 0 | 0 | 0 | 0
CC1Cc2cc(S(=O)(=O)CCC(=O)Nc3ccccc3)ccc2N1C(=O)C1CC1 (configuration not stated) | 0 | 0 | 0 | 0
O=C(Nc1ccc(F)cc1)c1cc([N+](=O)[O-])ccc1Cl | 0 | 33 | 0 | 0
Fc1ccc(Nc2ccn3ncc(-c4ccsc4)c3n2)cc1Cl | 0 | 0 | 2.0 | 0
CCOC(=O)/C(C#N)=N/Nc1ccccc1C#N | 0 | 0 | 0 | 52
CC(C)[C@@H](CO)Nc1ccc2ncc(-c3cccc(N(C)C)c3)n2n1 | 0 | 0 | 0 | 0
CC(C)c1ccc(NC(=O)C2C3C=CC4(O3)C2C(=O)N(CCCN2CCN(C)CC2)C4C(=O)NC2CCCCC2)cc1 (configuration not stated) | 0 | 0 | 0 | 0
CCc1ccc(-c2nc3cc(N)ccc3o2)cc1 | 0 | 65 | 0 | 0
O=C(NC1CC1)c1ccc2cncc(-c3ccsc3)c2n1 | 0 | 71.2 | 0 | 0
Cc1cc(C)c2c(-n3cccc3)c(C(=O)NCCCOC(C)C)sc2n1 | 0 | 0 | 0 | 0
CC(=O)Nc1cccc(SC(F)(F)F)c1 | 0 | 0 | 0 | 0
Cc1cccc(OCC(=O)Nc2nnc(S(=O)(=O)N3CCCCC3)s2)c1 | 0 | 0 | 0 | 0
N#CC1=C(N)Oc2c(ccc3ccccc23)C1c1cccc(F)c1 (configuration not stated) | 0 | 0 | 0 | 0
NC(=O)c1ccc(SCC(=O)O)c([N+](=O)[O-])c1 | 0 | 0 | 0 | 0
CCN1C(=O)c2cccc3c(NC(=O)Cc4ccccc4)ccc1c23 | 0 | 0 | 0 | 0
Cc1ccc(S(=O)(=O)Nc2cccc(-c3cn4ccc(C)cc4n3)c2)cc1 | 0 | 0 | 0 | 0
Cc1cccc(C)c1NC(=O)CSc1ncn[nH]1 | 0 | 0 | 0 | 0
C/C(=N\NC(=O)c1cccc([N+](=O)[O-])c1)c1cccs1 | 0 | 0 | 0 | 0
FC(F)(F)c1ccc(Cn2cnc3c(NCCOc4ccccc4)nc(NC4CCN(Cc5ccccc5)CC4)nc32)cc1 | 0 | 0 | 0 | 0
O=C(c1cccc(Cl)c1)N1CCN(C2CCN(Cc3ccccc3)CC2)CC1 | 0 | 0 | 0 | 0
CCOC(=O)[C@@H]1Nc2ccc(C(=O)O)cc2[C@@H]2C=CC[C@H]12 | 0 | 0 | 0 | 74
CCOc1ccccc1CNc1ncnc2c1nc1n2CCCCC1 | 0 | 41 | 0 | 0
CN1C2CCC1CC(NC(=O)c1nn(C)c3ccccc13)C2 (configuration not stated) | 0 | 0 | 0 | 0
SMILES | GPR151 ag | TEAD-YAP block | FBW7 activator | MITF inh
COc1ccc(-c2csc(NC(=O)c3cc(C)nn3C)n2)cc1 | 0 | 63 | 0 | 0
FC(F)(F)C1=Nc2cc(Cl)c(Cl)cc2N=C(c2cccs2)C1 | 0 | 37 | 0 | 0
O=C(NCc1cccc(F)c1)N[C@H]1C[C@H]2C(=O)N[C@@H](CSCc3ccccc3)C(=O)N2C1 | 0 | 0 | 0 | 0
S=c1[nH]nc(-c2ccncc2)n1-c1ccc2c(c1)OCCO2 | 0 | 0 | 0 | 0
CN(Cc1ccccc1)C(=O)CCC1CCN(C(=O)c2ccoc2)CC1 | 0 | 0 | 0 | 0
NC(=O)c1cc(-c2ccccc2)sc1NC(=O)COc1cccc2ccccc12 | 0 | 0 | 0 | 0
Cc1nc2cc(NCc3nc4ccccc4n3C)ccc2n1C | 0 | 81 | 0 | 0
CC1=NN(c2ccccc2)C(=O)/C1=C/c1ccc(N2CCCC2)o1 | 0 | 66.1 | 0 | 0
COCCCN1C(=O)c2[nH]nc(-c3ccccc3O)c2C1c1ccc(C)cc1 (configuration not stated) | 0 | 42.6 | 0 | 0
CC(=O)Nc1ccc(Nc2cc(C)nc3c(C)cc(C)cc23)cc1 | 0 | 0 | 0 | 0
CC(C)Oc1ccc(-c2cc(C(=O)N/N=C/c3ccccc3O)[nH]n2)cc1 | 0 | 65 | 0 | 0
COc1cc(OC)c(OC)cc1CN1CCN(Cc2ccccc2Br)CC1 | 0 | 0 | 0 | 0
c1ccc(-c2csc(Nc3nc4cc5c(cc4s3)OCO5)n2)nc1 | 0 | 90.4 | 0 | 62.2
CCc1ccc(NC(=O)COC(=O)c2cc(=O)c3cc(F)ccc3o2)cc1 | 0 | 0 | 2.8 | 0
